In the supplement of paper PMC10849652:
Of roughly 7,900 targets only a part is listed; those with a hit were picked by preference. About 0.6% of all pairs of compound and target were hits. Values without a mark were called inactive.

Tests used:
Experiment in all cases: log2 fold change, soluble protein after heating vs DMSO (PISA); higher = thermal stabilisation; K562 cells, 10 uM, 30 min; active = over 0.2 and 3.5 SD of the protein, either way, in both replicates (recomputed)
bafetinib = compound: Cc1ccc(NC(=O)c2ccc(CN3CC[C@H](N(C)C)C3)c(C(F)(F)F)c2)cc1Nc1nccc(-c2cncnc2)n1 [bafetinib]
Procedure, shortened: (§1)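 Soluble protein was quantified by TMTpro 16plex LC-MS/MS after channel sums were equalised. It was obtained as the supernatant after 21,000xg for 90 min from pooled aliquots of K562 cells (2×10^6 cells/mL, 10 μM compound, 30 min) heated for 3 min across 48°C-58°C and extracted in PBS with 0.5% NP-40 at 4°C. Thermal stability values are relative to control samples and come from duplicates. They are given as log2 fold changes.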

[1] = compound: Cc1cccc(CC(=O)N2CCc3c2ccc(-c2cn(C)c4ncnc(N)c24)c3F)n1
Procedure, shortened: as §1

nilotinib = compound: Cc1cn(-c2cc(NC(=O)c3ccc(C)c(Nc4nccc(-c5cccnc5)n4)c3)cc(C(F)(F)F)c2)cn1 [nilotinib]
Procedure, shortened: as §1

[2] = compound: Cc1nc(Nc2n[nH]c3c2CN(C(=O)N[C@H](CN(C)C)c2ccccc2)C3(C)C)c2sccc2n1
Procedure, shortened: as §1

dasatinib = compound: Cc1nc(Nc2ncc(C(=O)Nc3c(C)cccc3Cl)s2)cc(N2CCN(CCO)CC2)n1 [dasatinib]
Procedure, shortened: as §1

[3] = compound: Cc1ncc(-c2ccnc(Nc3ccc(S(C)(=O)=O)cc3)n2)n1C(C)C
Procedure, shortened: as §1

[4] = compound: Cn1cc(-c2ccc3c(c2)CCN3C(=O)Cc2cccc(C(F)(F)F)c2)c2c(N)ncnc21
Procedure, shortened: as §1

[5] = compound: Cn1cc(-c2ccc3nnc(C(F)(F)c4ccc5ncccc5c4)n3n2)cn1
Procedure, shortened: as §1

tipifarnib = compound: Cn1cncc1[C@@](N)(c1ccc(Cl)cc1)c1ccc2c(c1)c(-c1cccc(Cl)c1)cc(=O)n2C [tipifarnib]
Procedure, shortened: as §1

mubritinib = compound: FC(F)(F)c1ccc(/C=C/c2nc(COc3ccc(CCCCn4ccnn4)cc3)co2)cc1 [mubritinib]
Procedure, shortened: as §1

[6] = compound: NC(=O)Nc1cc(-c2cccc(F)c2)sc1C(=O)N[C@H]1CCCNC1
Procedure, shortened: as §1

[7] = compound: NC(=O)c1cnc(N[C@@H]2CCCC[C@@H]2N)nc1Nc1cccc(-n2nccn2)c1
Procedure, shortened: as §1

[8] = compound: NC1(c2ccc(-c3nc4ccn5c(=O)[nH]nc5c4cc3-c3ccccc3)cc2)CCC1
Procedure, shortened: as §1

[9] = compound: NCC(=O)Nc1ccc(-n2nc(C(F)(F)F)cc2-c2ccc3c(ccc4ccccc43)c2)cc1
Procedure, shortened: as §1

entinostat = compound: Nc1ccccc1NC(=O)c1ccc(CNC(=O)OCc2cccnc2)cc1 [entinostat]
Procedure, shortened: as §1

vorinostat = compound: O=C(CCCCCCC(=O)Nc1ccccc1)NO [vorinostat]
Procedure, shortened: as §1

citarinostat = compound: O=C(CCCCCCNC(=O)c1cnc(N(c2ccccc2)c2ccccc2Cl)nc1)NO [citarinostat]
Procedure, shortened: as §1

silmitasertib = compound: O=C(O)c1ccc2c(c1)nc(Nc1cccc(Cl)c1)c1ccncc12 [silmitasertib]
Procedure, shortened: as §1

[10] = compound: O=C1NC(=O)C(c2cnc3ccccn23)=C1c1cn2c3c(cc(F)cc13)CN(C(=O)N1CCCCC1)CC2
Procedure, shortened: as §1

[11] = compound: c1cc(OCCN2CCCCC2)cc(-c2n[nH]c3ccc(-c4nnc[nH]4)cc23)c1
Procedure, shortened: as §1

Sequence of UniProt O00217 (O00217 whole entry, looked up): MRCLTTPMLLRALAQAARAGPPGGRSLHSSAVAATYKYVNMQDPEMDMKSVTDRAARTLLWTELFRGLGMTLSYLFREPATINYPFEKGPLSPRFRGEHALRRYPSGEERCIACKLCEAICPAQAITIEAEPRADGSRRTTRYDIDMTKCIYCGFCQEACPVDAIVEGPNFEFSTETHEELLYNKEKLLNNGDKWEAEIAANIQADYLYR
Sequence of UniProt Q9NXX6 (Q9NXX6 whole entry, looked up): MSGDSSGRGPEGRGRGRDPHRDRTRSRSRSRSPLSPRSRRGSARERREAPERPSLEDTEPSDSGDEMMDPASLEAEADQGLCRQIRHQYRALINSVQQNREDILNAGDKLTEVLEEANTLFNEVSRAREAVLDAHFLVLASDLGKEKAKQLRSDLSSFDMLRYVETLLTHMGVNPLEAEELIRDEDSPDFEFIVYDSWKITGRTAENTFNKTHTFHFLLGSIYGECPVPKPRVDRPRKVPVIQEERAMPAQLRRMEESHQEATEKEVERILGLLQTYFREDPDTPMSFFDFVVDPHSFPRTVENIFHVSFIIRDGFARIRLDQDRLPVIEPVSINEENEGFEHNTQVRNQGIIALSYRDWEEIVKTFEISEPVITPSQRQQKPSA
Sequence of UniProt Q15014 (Q15014 whole entry, looked up): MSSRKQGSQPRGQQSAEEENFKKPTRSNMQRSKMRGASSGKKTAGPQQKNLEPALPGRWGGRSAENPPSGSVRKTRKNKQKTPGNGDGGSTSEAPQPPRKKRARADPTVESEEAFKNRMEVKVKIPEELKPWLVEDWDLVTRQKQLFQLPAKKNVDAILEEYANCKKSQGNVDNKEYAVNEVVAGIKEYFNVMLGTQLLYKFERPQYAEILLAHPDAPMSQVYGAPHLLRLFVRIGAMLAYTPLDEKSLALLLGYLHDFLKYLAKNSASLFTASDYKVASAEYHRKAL
Sequence of UniProt Q8N4C8 (Q8N4C8 whole entry, looked up): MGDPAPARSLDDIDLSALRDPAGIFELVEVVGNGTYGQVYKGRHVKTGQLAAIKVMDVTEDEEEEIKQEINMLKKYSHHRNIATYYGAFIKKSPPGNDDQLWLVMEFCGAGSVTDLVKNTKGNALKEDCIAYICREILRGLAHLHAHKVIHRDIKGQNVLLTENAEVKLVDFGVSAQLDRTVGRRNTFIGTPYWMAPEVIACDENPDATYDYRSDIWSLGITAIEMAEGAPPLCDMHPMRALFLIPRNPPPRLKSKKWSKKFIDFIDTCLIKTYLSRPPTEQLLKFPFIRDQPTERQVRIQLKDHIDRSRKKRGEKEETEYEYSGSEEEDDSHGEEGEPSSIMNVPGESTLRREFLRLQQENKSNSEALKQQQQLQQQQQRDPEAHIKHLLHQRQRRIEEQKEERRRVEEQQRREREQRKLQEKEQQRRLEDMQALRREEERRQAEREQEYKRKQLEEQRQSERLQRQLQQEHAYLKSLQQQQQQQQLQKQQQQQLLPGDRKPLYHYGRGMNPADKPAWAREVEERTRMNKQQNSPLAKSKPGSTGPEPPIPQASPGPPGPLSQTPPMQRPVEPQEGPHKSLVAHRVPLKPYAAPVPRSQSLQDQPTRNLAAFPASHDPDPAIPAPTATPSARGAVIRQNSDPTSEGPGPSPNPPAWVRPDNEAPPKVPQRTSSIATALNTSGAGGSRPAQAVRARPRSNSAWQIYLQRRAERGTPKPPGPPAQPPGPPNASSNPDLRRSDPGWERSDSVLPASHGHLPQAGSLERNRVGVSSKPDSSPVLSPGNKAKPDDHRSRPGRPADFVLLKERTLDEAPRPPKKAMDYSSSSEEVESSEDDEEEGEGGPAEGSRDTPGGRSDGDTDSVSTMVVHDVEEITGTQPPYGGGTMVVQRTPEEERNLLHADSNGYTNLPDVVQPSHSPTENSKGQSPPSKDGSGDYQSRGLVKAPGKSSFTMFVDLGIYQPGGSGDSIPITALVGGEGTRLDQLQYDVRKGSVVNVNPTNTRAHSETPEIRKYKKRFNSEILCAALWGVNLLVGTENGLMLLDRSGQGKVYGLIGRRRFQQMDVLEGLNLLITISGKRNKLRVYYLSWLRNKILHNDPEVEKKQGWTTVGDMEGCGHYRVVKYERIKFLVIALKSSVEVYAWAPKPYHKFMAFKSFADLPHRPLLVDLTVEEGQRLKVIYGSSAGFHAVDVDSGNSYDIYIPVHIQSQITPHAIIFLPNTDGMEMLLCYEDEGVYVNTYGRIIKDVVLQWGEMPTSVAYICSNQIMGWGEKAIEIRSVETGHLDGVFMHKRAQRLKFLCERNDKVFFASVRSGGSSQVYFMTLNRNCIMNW
Sequence of UniProt Q13153 (Q13153 whole entry, looked up): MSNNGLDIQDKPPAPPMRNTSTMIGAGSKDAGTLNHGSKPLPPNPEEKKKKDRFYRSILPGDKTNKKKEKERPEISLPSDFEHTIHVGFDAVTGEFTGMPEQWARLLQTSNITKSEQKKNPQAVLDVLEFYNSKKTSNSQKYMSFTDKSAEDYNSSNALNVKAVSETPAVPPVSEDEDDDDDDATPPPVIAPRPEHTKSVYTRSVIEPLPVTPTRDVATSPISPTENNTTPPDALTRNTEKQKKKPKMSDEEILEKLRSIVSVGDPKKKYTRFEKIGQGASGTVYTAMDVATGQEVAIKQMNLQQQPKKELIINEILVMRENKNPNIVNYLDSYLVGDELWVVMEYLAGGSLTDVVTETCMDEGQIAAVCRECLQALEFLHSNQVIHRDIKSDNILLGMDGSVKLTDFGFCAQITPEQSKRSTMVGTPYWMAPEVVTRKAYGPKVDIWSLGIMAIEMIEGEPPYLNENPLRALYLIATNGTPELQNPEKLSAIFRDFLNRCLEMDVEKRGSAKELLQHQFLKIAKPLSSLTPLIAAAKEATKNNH
Sequence of UniProt P35749 (P35749 whole entry, looked up): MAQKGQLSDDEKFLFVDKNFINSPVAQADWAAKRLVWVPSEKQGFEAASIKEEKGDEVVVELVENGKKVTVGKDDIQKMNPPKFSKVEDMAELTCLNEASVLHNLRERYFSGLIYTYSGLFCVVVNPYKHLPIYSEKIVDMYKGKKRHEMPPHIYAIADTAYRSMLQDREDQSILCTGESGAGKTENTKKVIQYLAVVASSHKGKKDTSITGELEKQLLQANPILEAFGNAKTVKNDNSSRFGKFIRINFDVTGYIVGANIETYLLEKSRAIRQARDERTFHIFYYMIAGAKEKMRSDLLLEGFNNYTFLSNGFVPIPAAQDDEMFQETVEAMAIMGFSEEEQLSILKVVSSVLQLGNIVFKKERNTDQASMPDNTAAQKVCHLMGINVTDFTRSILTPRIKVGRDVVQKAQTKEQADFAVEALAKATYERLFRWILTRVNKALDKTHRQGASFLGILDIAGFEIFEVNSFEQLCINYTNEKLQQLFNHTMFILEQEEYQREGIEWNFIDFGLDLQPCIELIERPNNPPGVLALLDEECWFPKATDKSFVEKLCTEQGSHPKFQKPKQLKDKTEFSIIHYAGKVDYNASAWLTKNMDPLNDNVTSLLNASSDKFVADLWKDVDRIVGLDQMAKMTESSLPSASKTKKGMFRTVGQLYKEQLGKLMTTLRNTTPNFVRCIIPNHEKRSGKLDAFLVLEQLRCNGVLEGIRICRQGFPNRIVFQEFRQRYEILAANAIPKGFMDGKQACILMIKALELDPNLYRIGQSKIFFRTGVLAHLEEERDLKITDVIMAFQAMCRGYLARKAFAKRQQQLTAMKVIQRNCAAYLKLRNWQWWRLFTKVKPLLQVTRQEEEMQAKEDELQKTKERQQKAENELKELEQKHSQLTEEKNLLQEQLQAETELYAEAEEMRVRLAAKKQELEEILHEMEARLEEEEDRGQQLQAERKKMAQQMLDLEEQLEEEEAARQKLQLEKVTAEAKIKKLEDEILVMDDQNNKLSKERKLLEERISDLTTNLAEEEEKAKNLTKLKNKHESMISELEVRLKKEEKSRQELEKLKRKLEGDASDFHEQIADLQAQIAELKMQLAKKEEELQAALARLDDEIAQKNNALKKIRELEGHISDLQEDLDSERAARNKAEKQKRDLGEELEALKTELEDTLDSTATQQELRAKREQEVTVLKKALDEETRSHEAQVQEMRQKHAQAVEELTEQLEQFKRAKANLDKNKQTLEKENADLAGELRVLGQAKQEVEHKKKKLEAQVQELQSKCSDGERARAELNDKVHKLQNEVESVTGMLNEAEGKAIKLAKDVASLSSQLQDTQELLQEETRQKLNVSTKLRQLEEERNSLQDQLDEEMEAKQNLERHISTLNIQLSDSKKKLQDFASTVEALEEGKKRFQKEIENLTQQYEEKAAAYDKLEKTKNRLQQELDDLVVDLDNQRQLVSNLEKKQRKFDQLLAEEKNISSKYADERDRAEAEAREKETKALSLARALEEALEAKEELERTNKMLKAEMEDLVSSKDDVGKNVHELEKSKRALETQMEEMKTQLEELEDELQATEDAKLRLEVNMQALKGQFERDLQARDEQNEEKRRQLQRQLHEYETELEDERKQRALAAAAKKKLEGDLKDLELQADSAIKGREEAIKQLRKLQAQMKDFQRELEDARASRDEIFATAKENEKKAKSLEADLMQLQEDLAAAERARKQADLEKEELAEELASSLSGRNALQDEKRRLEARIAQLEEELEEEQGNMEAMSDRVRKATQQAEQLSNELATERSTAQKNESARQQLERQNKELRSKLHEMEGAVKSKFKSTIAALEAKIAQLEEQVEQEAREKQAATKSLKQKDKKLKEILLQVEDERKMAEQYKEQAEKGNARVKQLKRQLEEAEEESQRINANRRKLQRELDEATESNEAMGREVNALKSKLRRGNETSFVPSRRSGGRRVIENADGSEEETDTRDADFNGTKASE
Sequence of UniProt O00483 (O00483 whole entry, looked up): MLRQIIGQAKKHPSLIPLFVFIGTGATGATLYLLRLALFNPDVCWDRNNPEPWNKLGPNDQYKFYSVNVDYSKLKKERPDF
Sequence of UniProt P84157 (P84157 whole entry, looked up): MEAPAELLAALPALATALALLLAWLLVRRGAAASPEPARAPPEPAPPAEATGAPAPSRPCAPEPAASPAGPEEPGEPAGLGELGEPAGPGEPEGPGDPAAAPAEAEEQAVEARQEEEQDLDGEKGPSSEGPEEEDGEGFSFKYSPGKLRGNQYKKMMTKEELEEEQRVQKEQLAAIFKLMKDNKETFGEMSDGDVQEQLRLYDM

Target | log2 fold change (bafetinib) | log2 fold change [1] | log2 fold change (nilotinib) | log2 fold change [2] | log2 fold change (dasatinib) | log2 fold change [3] | log2 fold change [4] | log2 fold change [5] | log2 fold change (tipifarnib) | log2 fold change (mubritinib) | log2 fold change [6] | log2 fold change [7] | log2 fold change [8] | log2 fold change [9] | log2 fold change (entinostat) | log2 fold change (vorinostat) | log2 fold change (citarinostat) | log2 fold change (silmitasertib) | log2 fold change [10] | log2 fold change [11]
MINK1 (UniProt Q8N4C8) | -0.031 | -0.04 | -0.025 | -0.062 | -0.222 (active) | -0.09 | 0.02 | -0.042 | 0.018 | 0.014 | 0.006 | -0.032 | -0.097 | 0.005 | 0.045 | 0.057 | 0.077 | -0.041 | 0.015 | -0.119
NUDT1 (UniProt P36639) | 0.129 | 0.052 | -0.087 | 0.271 | -0.127 | 0.301 | 0.194 | 0.06 | -0.069 | 0.137 | 0.159 | 0.145 | 1.01 (active) | -0.129 | -0.026 | 0.033 | -0.073 | -0.091 | 0.791 | 0.572
NDUFA4 (UniProt O00483) | -0.043 | 0.014 | 0.024 | 0.02 | 0.032 | -0.074 | 0.039 | 0.239 | 0.054 | 0.018 | 0.026 | 0.009 | -0.075 | -0.013 | 0.061 | -0.11 | 0.037 | -0.005 | -0.056 | -0.098
NDUFB10 (UniProt O96000) | -0.105 | -0.11 | -0.02 | 0.026 | -0.011 | -0.021 | 0.015 | 0.081 | 0.044 | 0.019 | -0.062 | -0.06 | -0.054 | -0.022 | -0.034 | -0.053 | 0.031 | 0.021 | -0.018 | -0.006
MORF4L2 (UniProt Q15014) | 0.026 | -0.055 | 0.009 | 0.01 | 0.045 | -0.005 | -0.087 | -0.131 | 0.059 | -0.076 | 0.021 | 0.047 | 0.123 | 0.027 | -0.066 | 0.04 | -0.044 | 0.087 | 0.04 | -0.121
NUDT21 (UniProt O43809) | 0.074 | -0.071 | 0.033 | -0.798 (active) | 0.031 | 0.051 | 0.029 | -0.039 | -0.007 | -0.008 | -0.042 | -0.002 | 0.049 | -0.007 | 0.037 | -0.078 | 0.029 | -0.124 | 0.062 | -0.131
MYH11 isoform 2 (UniProt P35749) | -0.055 | -0.016 | 0.05 | 0.014 | -0.027 | -0.025 | 0.039 | -0.001 | 0.005 | 0.007 | 0.056 | 0.018 | -0.017 | 0.046 | 0.015 | 0.121 | 0.027 | -0.003 | -0.009 | -0.034
MXRA7 (UniProt P84157) | -0.074 | -0.075 | -0.02 | -0.057 | 0.042 | 0.057 | 0.03 | -0.042 | 0.018 | 0.002 | -0.097 | 0.037 | 0.037 | -0.302 (active) | 0.008 | 0.003 | -0.006 | 0.028 | -0.013 | 0.061
MKRN2 (UniProt Q9H000) | 0.073 | -0.194 | -0.048 | -0.062 | -0.088 | 0.066 | -0.284 | -0.099 | -0.01 | -0.142 | -0.007 | 0 | 0.094 | -0.044 | 0.104 | 0.228 | 0.042 | 0.047 | 0.052 | -0.129
NDUFS8 (UniProt O00217) | -0.055 | 0.047 | -0.036 | -0.002 | -0.1 | -0.047 | 0.1 | 0.055 | -0.053 | 0.111 | -0.049 | -0.042 | -0.163 | -0.018 | 0.065 | 0.019 | 0.024 | -0.019 | -0.052 | -0.041
NSMCE4A (UniProt Q9NXX6) | -0.145 | -0.144 | 0.189 | -0.254 | -0.051 | 0.03 | 0.025 | -0.131 | 0.026 | 0.552 (active) | 0.181 | 0.059 | 0 | -0.023 | -0.087 | -0.155 | -0.018 | 0.149 | -0.038 | -0.067
OXSM (UniProt Q9NWU1) | -0.063 | -0.034 | 0.029 | -0.002 | 0.031 | -0.015 | 0.029 | 0.021 | -0.009 | 0.023 | 0.016 | 0.068 | -0.026 | 0.049 | -0.019 | -0.028 | 0.037 | -0.04 | -0.011 | -0.015
NSMCE2 (UniProt Q96MF7) | -0.059 | 0.282 (active) | 0.014 | -0.202 | 0.025 | 0.016 | 0.016 | -0.104 | 0.008 | 0.009 | 0.065 | -0.027 | -0.008 | -0.046 | -0.115 | 0.128 | -0.04 | 0.055 | -0.068 | -0.069
MRPL34 (UniProt Q9BQ48) | 0.176 | 0.035 | -0.083 | 0.248 | 0.065 | -0.064 | -0.142 | -0.048 | 0.058 | 0.032 | 0.02 | 0.018 | 0.045 | 0.095 | -0.041 | 0.035 | 0.004 | 0.053 | 0.09 | -0.175
PAK1 isoform 2 (UniProt Q13153) | -0.017 | 0.04 | 0.03 | 0.036 | -0.025 | -0.027 | 0.041 | 0.035 | -0.004 | 0.015 | -0.067 | 0.051 | 0.012 | -0.083 | 0.021 | 0.096 | -0.033 | 0.043 | -0.068 | -0.032
MRPS9 (UniProt P82933) | 0.106 | 0.067 | -0.094 | 0.008 | -0.023 | -0.024 | -0.073 | 0.057 | -0.025 | 0.085 | -0.03 | -0.011 | -0.117 | 0.018 | 0.008 | 0.167 | 0.035 | -0.083 | -0.019 | -0.081
